Experimental findings from the supplement of paper PMC7156485 are described below.

What all share (settings): concentration: 10 µM; 24 h
For assay [1], the system named is HCC1569. Nature of the assay: cell number relative to DMSO (% of DMSO); higher = more cells (less growth inhibition / toxicity). The gist of the method:
(§1)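 H1.0 nuclear intensity or cell number is expressed as percent of the plate control, with the median of replicates taken. HCC1569 and TDF cells were treated with compounds at 10 µM for 24 h at 37 °C, in triplicate, then fixed and immunostained for H1.0 with DAPI as a nuclear stain. HCC1569 values were smoothed to correct for positional effects.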

Assay [2] concerns TDF. The description is as above. The gist of the method:
as §1

The test system of assay [3] is TDF. Nature of the assay: H1.0 immunofluorescence intensity relative to DMSO (% of DMSO); higher = stronger H1.0 induction, active = 120 or more. Put shortly: as §1
The subject of assay [4] is HCC1569. Briefly: H1.0 immunofluorescence intensity relative to DMSO (% of DMSO); higher = stronger H1.0 induction, active = 140 or more. The gist of the method: as §1

± gives the standard deviation of the averaged measurements.
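Wherever H1.0 immunofluorescence intensity relative to DMSO is given: TDF is a line of transformed human dermal fibroblasts of mesenchymal origin.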
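Wherever cell number relative to DMSO is given: TDF denotes transformed human dermal fibroblasts of mesenchymal origin.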

For `NS(=O)(=O)c1cc2c(cc1Cl)NC(C(Cl)Cl)NS2(=O)=O` (stereo unspecified) [Trichloromethiazide], the cell number was found to be 106 in assay [1] and 105 in assay [2]. In addition, the figures for the H1.0 immunofluorescence intensity in assay [3] and in assay [4] were 93.9 (inactive) and 110 (inactive), respectively.

`COc1ccc(CCNCC(O)c2ccc(O)cc2)cc1OC` (stereo not drawn) [R(-)-Denopamine]: the results for the cell number in assay [1] and in assay [2] were 100 and 103, respectively. For the same molecule, the H1.0 immunofluorescence intensity in assay [3] was 93.5 (inactive); in assay [4], 105 (inactive).

As for `CC(CCc1ccccc1)NCC(O)c1ccc(O)c(C(N)=O)c1.Cl` (stereo unspecified) [Labetalol hydrochloride], the cell number came out at 101 in assay [1] and 106 in assay [2]. For the same molecule, the results for the H1.0 immunofluorescence intensity in assay [3] and in assay [4] were 83.5 (inactive) and 99.3 (inactive), respectively.

Turning to `CN(C)CCCn1cc(C2=C(c3c[nH]c4ccccc34)C(=O)NC2=O)c2ccccc21`, the cell number in assay [1] amounted to 86.2; in assay [2] it was 79.5. In addition, the H1.0 immunofluorescence intensity in assay [3] is 115 (inactive); in assay [4], 139 (inactive).

As for `Cc1cccc(Nc2cc(Cl)nc(SCC(=O)O)n2)c1C`, the values for the cell number in assay [1] and in assay [2] were 101 and 104, respectively. The H1.0 immunofluorescence intensity in assay [3] is 91.8 (inactive); in assay [4], 97.6 (inactive).

As for `Cn1c2ccccc2c2c3c(c4c5ccccc5n(CCC#N)c4c21)CNC3=O`, the figures for the cell number in assay [1] and in assay [2] were 94.3 and 30.5, respectively. Further, the H1.0 immunofluorescence intensity in assay [3] is 90.7 (inactive); in assay [4] it was 99.5 (inactive).

On to `CC(c1cc2ccccc2s1)N(O)C(N)=O` (stereo unspecified) [Zileuton], for which the cell number in assay [1] turned out to be 102; in assay [2], 98.4. Moreover, the H1.0 immunofluorescence intensity is 94.2 (inactive) in assay [3] and 101 (inactive) in assay [4].

As for `COc1ccccc1OCC(O)CN1CCN(CC(=O)Nc2c(C)cccc2C)CC1.Cl.Cl` (stereo unspecified) [Ranolazine dihydrochloride], the cell number amounted to 104 in assay [1] and 107 in assay [2]. The figures for the H1.0 immunofluorescence intensity in assay [3] and in assay [4] were 97.9 (inactive) and 99.9 (inactive), respectively.

Take `CCCCCCCCC(O)C=CC=CC=CC(O)CCCC(=O)O` (stereo unspecified) [Leukotriene B3]: the cell number is 101 in assay [1] and 93.8 in assay [2]. Moreover, the H1.0 immunofluorescence intensity in assay [3] was 98.7 (inactive); in assay [4], 104 (inactive).

Regarding `O=C(COc1ccc(C(=O)c2ccccc2)cc1)NC1CCN(Cc2ccccc2)CC1` [2-(4-benzoylphenoxy)-N-(1-benzyl-4-piperidinyl)acetamide], the cell number came out at 81.9 in assay [1] and 78.3 in assay [2]. The H1.0 immunofluorescence intensity was 118 (inactive) in assay [3] and 158 (active) in assay [4].

`O.O.O=c1c(O)c(-c2ccc(O)c(O)c2)oc2cc(O)cc(O)c12`: the cell number in assay [1] was 90.7; in assay [2] it was 89.7. For the same molecule, the H1.0 immunofluorescence intensity is 101 (inactive) in assay [3] and 116 (inactive) in assay [4].

As for `NC(=O)CC[C@H](N)C(=O)O` [L-Glutamine], the results for the cell number in assay [1] and in assay [2] were 100 and 112, respectively. The H1.0 immunofluorescence intensity was 91.4 (inactive) in assay [3] and 105 (inactive) in assay [4].

Turning to `CC(C)COCC(CN(Cc1ccccc1)c1ccccc1)N1CCCC1.Cl` (stereo unspecified) [Bepridil.HCl], the cell number in assay [1] came to 102; in assay [2], 103. For the same molecule, the figures for the H1.0 immunofluorescence intensity in assay [3] and in assay [4] were 93.1 (inactive) and 99.1 (inactive), respectively.

Consider `COC(=O)C1=C(C#N)NC(C)=C(C(=O)OC(C)C)C1c1cccc([N+](=O)[O-])c1` (stereo unspecified), for which the cell number in assay [1] worked out at 89.8; in assay [2], 97.4. In addition, the H1.0 immunofluorescence intensity in assay [3] was 98.2 (inactive); in assay [4], 123 (inactive).

Regarding `COc1cc2ncnc(Nc3ccc(F)c(Cl)c3)c2cc1OCCCN1CCOCC1` [Gefitinib], the cell number in assay [1] is 82 ± 11; in assay [2], 102 ± 10. The H1.0 immunofluorescence intensity was 98.9 (inactive) in assay [3] and 123 (inactive) in assay [4].

Consider `CC(N)(Cc1ccc(O)c(O)c1)C(=O)O` (stereo unspecified) [Methyldopa], for which the cell number in assay [1] was 107; in assay [2], 100. For the same molecule, the H1.0 immunofluorescence intensity in assay [3] is 102 (inactive); in assay [4] it was 94 (inactive).

For the molecule `C#CCn1c(=O)c2c(ncn2C)n(C)c1=O` [3,7-Dimethyl-I-propargylxanthine], the cell number in assay [1] was determined as 99.5; in assay [2] it was 97.1. The H1.0 immunofluorescence intensity was 91.6 (inactive) in assay [3] and 93.4 (inactive) in assay [4].

As to `CN(C)CCn1cc(S(=O)(=O)c2cccc(F)c2)c2cccnc21`, the cell number stood at 99.5 in assay [1] and 74.4 in assay [2]. Moreover, the H1.0 immunofluorescence intensity is 127 (active) in assay [3] and 111 (inactive) in assay [4].

As to `COc1cc(C2Oc3cc(C4Oc5cc(O)cc(O)c5C(=O)C4O)ccc3OC2CO)ccc1O` (stereo unspecified) [Silybine], the cell number in assay [1] was found to be 100; in assay [2], 103. For the same molecule, the H1.0 immunofluorescence intensity is 95.9 (inactive) in assay [3] and 90.2 (inactive) in assay [4].

`O=C1NC(=O)c2cc(Nc3ccc(F)cc3)c(Nc3ccc(F)cc3)cc21`: the cell number in assay [1] was determined as 93.4; in assay [2] it was 110. Besides, the values for the H1.0 immunofluorescence intensity in assay [3] and in assay [4] were 93.4 (inactive) and 133 (inactive), respectively.

As to `CON=C(C(=O)NC1C(=O)N2C(C(=O)[O-])=C(COC(C)=O)CSC12)c1csc(N)n1.[Na+]` (stereo unspecified) [Cefotaxime sodium], the cell number in assay [1] turned out to be 103; in assay [2], 117. The H1.0 immunofluorescence intensity in assay [3] was 92.3 (inactive); in assay [4], 87 (inactive).

With `CC1CC2C3CCC4=CC(=O)C=CC4(C)C3(F)C(O)CC2(C)C1(O)C(=O)CO` (stereo unspecified) [Dexamethasone], the figures for the cell number in assay [1] and in assay [2] were 100 and 102, respectively. The H1.0 immunofluorescence intensity was 81.6 (inactive) in assay [3] and 112 (inactive) in assay [4].

With `N#CCNC(=O)c1ccc(-c2ccnc(Nc3ccc(N4CCOCC4)cc3)n2)cc1`, the cell number in assay [1] amounted to 64.8; in assay [2], 36.1. Moreover, the results for the H1.0 immunofluorescence intensity in assay [3] and in assay [4] were 132 (active) and 127 (inactive), respectively.

On to `COC(=O)C(Cc1ccc(OCCn2c(=O)sc3cc(C(=O)c4ccccc4)ccc32)cc1)C(=O)OC`, for which the values for the cell number in assay [1] and in assay [2] were 102 and 91.8, respectively. Moreover, the H1.0 immunofluorescence intensity in assay [3] is 93.3 (inactive); in assay [4], 105 (inactive).
